Assay results published in the supplement of paper PMC6805474.

What was measured:
[1] = test system: Schistosoma mansoni schistosomula (LE); experiment: XTT viability relative to DMSO control; higher = more viable (less active); conditions: 72 h; 10 µM
Procedure: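 XTT/PMS was then added for a further 24 h (72 h total) and A450 was read. % viability = (sample - heat-killed control)/(DMSO control - heat-killed control) x 100, from duplicate wells in two independent experiments.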

[2] = test system: Schistosoma mansoni schistosomula (NMRI); experiment: phenotypic severity score (0-4); higher = more antischistosomal effect, active = 2 or more; conditions: 10 µM
[3] = test system: Schistosoma mansoni schistosomula (Liberian); experiment: drug effect (1 - score/DMSO control score) (fraction); higher = more antischistosomal effect, active = 0.5 or more; extreme values may be limits of the assay; conditions: 10 µM
How it was run: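 A plate was valid only if its 0.1% DMSO wells averaged a score of at least 2. Those wells ran beside duplicate wells in which 50 Liberian-strain Schistosoma mansoni schistosomula each, transformed mechanically from cercariae and pre-incubated at least 12 h, met 10 µM compound in Medium 199 with 5% FCS at 37 °C, 5% CO2. Scoring was visual at 10× at 24, 48 and 72 h, from 3 (normal) to 0 (dead) in quarter-point steps. Drug effect was derived from the mean test-well score against the mean DMSO-well score, with negatives set to zero.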
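Throughout, for phenotypic severity score (0-4): visual microscopic scoring of shape, motility and density changes versus 0.5% DMSO solvent controls, one point per descriptor, degeneracy or death scored 4, mean of duplicate wells.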

O=C(Nc1cnc2ccccc2c1)c1cccc(-n2cnnn2)c1
85.7%: XTT viability [1]
inactive: phenotypic severity score ([2]; 24 h) 0 | phenotypic severity score ([2]; 48 h) 0 | phenotypic severity score ([2]; 72 h) 0 | drug effect ([3]; 24 h) < 0 | drug effect ([3]; 48 h) < 0 | drug effect ([3]; 72 h) 0.0303

CC(=O)NCC1CN(c2ccc(-c3ccc(CO)cc3)c(F)c2)C(=O)O1 (configuration not stated)
inactive: phenotypic severity score ([2]; 24 h) 0 | phenotypic severity score ([2]; 48 h) 1 | phenotypic severity score ([2]; 72 h) 0 | drug effect ([3]; 24 h) 0.1 | drug effect ([3]; 48 h) 0.111 | drug effect ([3]; 72 h) 0.0625
138%: XTT viability [1]

Clc1ccc(CN2CCN(C3=NCCN3)CC2)cc1Cl
inactive: phenotypic severity score ([2]; 24 h) 1 | phenotypic severity score ([2]; 48 h) 0 | phenotypic severity score ([2]; 72 h) 0 | drug effect ([3]; 24 h) 0.1 | drug effect ([3]; 48 h) 0.0556 | drug effect ([3]; 72 h) 0.125
81.9%: XTT viability [1]

O=C(Nc1ccccc1-c1nc2c(C(=O)O)cccc2o1)c1ccccc1
54.1%: XTT viability [1]
inactive: phenotypic severity score ([2]; 24 h) 0 | phenotypic severity score ([2]; 48 h) 0 | phenotypic severity score ([2]; 72 h) 0 | drug effect ([3]; 24 h) 0.05 | drug effect ([3]; 48 h) 0.027 | drug effect ([3]; 72 h) 0.0303

CCCc1ccc(S(=O)(=O)Nc2ccc(CN3CCN(CC4CC4)CC3)cc2)cc1
inactive: phenotypic severity score ([2]; 24 h) 0 | phenotypic severity score ([2]; 48 h) 0 | phenotypic severity score ([2]; 72 h) 0 | drug effect ([3]; 24 h) 0.15 | drug effect ([3]; 48 h) 0.167 | drug effect ([3]; 72 h) 0.375
108%: XTT viability [1]

CCOc1ccccc1C(=O)Nc1cccc(-c2nc3ncccn3c2C)c1
107%: XTT viability [1]
active: drug effect ([3]; 72 h) 0.625
inactive: phenotypic severity score ([2]; 24 h) 0 | phenotypic severity score ([2]; 48 h) 0 | phenotypic severity score ([2]; 72 h) 0 | drug effect ([3]; 24 h) 0.0811 | drug effect ([3]; 48 h) 0.389

COc1ccc(Oc2ccc([C@@H](C)N(C)c3ncc4c(N)nc(N)nc4n3)cc2)cc1
4.74%: XTT viability [1]
active: phenotypic severity score ([2]; 24 h) 4 | phenotypic severity score ([2]; 48 h) 4 | phenotypic severity score ([2]; 72 h) 4 | drug effect ([3]; 24 h) 0.526 | drug effect ([3]; 48 h) 0.5 | drug effect ([3]; 72 h) 0.5

c1ccc(-c2[nH]c3ccccc3c2C(c2ccccn2)N2CCCC2)cc1 (configuration not stated)
-3.4%: XTT viability [1]
active: phenotypic severity score ([2]; 24 h) 4 | phenotypic severity score ([2]; 48 h) 4 | phenotypic severity score ([2]; 72 h) 4 | drug effect ([3]; 24 h) 1 | drug effect ([3]; 48 h) 1 | drug effect ([3]; 72 h) 1

Cc1nc(-c2ccccn2)nc(N2CCC(Cc3ccccc3)C2)c1Cl (configuration not stated)
-3.46%: XTT viability [1]
inactive: phenotypic severity score ([2]; 24 h) 0 | phenotypic severity score ([2]; 48 h) 0 | phenotypic severity score ([2]; 72 h) 0 | drug effect ([3]; 24 h) 0.15 | drug effect ([3]; 48 h) 0.1 | drug effect ([3]; 72 h) 0.333

Cc1ccc(NC(=O)CC2COc3ccccc3O2)cc1Cl (configuration not stated)
125%: XTT viability [1]
inactive: phenotypic severity score ([2]; 24 h) 0 | phenotypic severity score ([2]; 48 h) 0 | phenotypic severity score ([2]; 72 h) 0 | drug effect ([3]; 24 h) 0.136 | drug effect ([3]; 48 h) 0.3 | drug effect ([3]; 72 h) 0.4

Cc1cc(Nc2ccc(C(F)(F)F)cc2)n2ccnc2n1
inactive: phenotypic severity score ([2]; 24 h) 0 | phenotypic severity score ([2]; 48 h) 0 | phenotypic severity score ([2]; 72 h) 0 | drug effect ([3]; 24 h) 0.0909 | drug effect ([3]; 48 h) 0.15 | drug effect ([3]; 72 h) 0.158
71.7%: XTT viability [1]

O=C(C1CCN(c2cc(-n3cccc3)ncn2)CC1)N1CCc2ccccc2C1
inactive: phenotypic severity score ([2]; 24 h) 0 | phenotypic severity score ([2]; 48 h) 0 | phenotypic severity score ([2]; 72 h) 1 | drug effect ([3]; 24 h) 0.05 | drug effect ([3]; 48 h) 0.111 | drug effect ([3]; 72 h) 0.333
96.4%: XTT viability [1]

CS(=O)(=O)Cc1nc2ccccc2oc1=O
355%: XTT viability [1]
inactive: phenotypic severity score ([2]; 24 h) 0 | phenotypic severity score ([2]; 48 h) 0 | phenotypic severity score ([2]; 72 h) 0 | drug effect ([3]; 24 h) 0.182 | drug effect ([3]; 48 h) 0.45 | drug effect ([3]; 72 h) 0.455

Nc1nccc2ccc(-c3ccc4nccn4c3)cc12
41.1%: XTT viability [1]
active: phenotypic severity score ([2]; 24 h) 4 | phenotypic severity score ([2]; 48 h) 4 | phenotypic severity score ([2]; 72 h) 4 | drug effect ([3]; 24 h) 0.568 | drug effect ([3]; 48 h) 0.778 | drug effect ([3]; 72 h) 0.75

COc1ccc(C2CC(c3cccs3)=NN2C(=O)c2ccco2)cc1OC (configuration not stated)
65.7%: XTT viability [1]
inactive: phenotypic severity score ([2]; 24 h) 0 | phenotypic severity score ([2]; 48 h) 0 | phenotypic severity score ([2]; 72 h) 0 | drug effect ([3]; 24 h) 0.1 | drug effect ([3]; 48 h) 0.135 | drug effect ([3]; 72 h) 0.167

Cc1cc(C)n(-c2ccc(NC(=O)C3CCN(Cc4cnc(C)s4)CC3)cc2)n1
135%: XTT viability [1]
inactive: phenotypic severity score ([2]; 24 h) 0 | phenotypic severity score ([2]; 48 h) 0 | phenotypic severity score ([2]; 72 h) 0 | drug effect ([3]; 24 h) 0.1 | drug effect ([3]; 48 h) 0.135 | drug effect ([3]; 72 h) 0.152

Cc1nc(-c2cccc(NCc3ccccc3)c2)[nH]c1C
104%: XTT viability [1]
inactive: phenotypic severity score ([2]; 24 h) 0 | phenotypic severity score ([2]; 48 h) 0 | phenotypic severity score ([2]; 72 h) 0 | drug effect ([3]; 24 h) 0.1 | drug effect ([3]; 48 h) 0.111 | drug effect ([3]; 72 h) 0.25

COc1cccc2c(C)nc(N=C(N)N)nc12
inactive: phenotypic severity score ([2]; 24 h) 0 | phenotypic severity score ([2]; 48 h) 0 | phenotypic severity score ([2]; 72 h) 0 | drug effect ([3]; 24 h) 0.182 | drug effect ([3]; 48 h) 0.2 | drug effect ([3]; 72 h) 0.127
93.3%: XTT viability [1]

NS(=O)(=O)c1cccc(-c2ccc3ncc(N4CCOCC4)nc3c2)c1
116%: XTT viability [1]
inactive: phenotypic severity score ([2]; 24 h) 0 | phenotypic severity score ([2]; 48 h) 0 | phenotypic severity score ([2]; 72 h) 0 | drug effect ([3]; 24 h) 0.15 | drug effect ([3]; 48 h) 0.189 | drug effect ([3]; 72 h) 0.455

c1ccc(Oc2ccc(-c3cc(CN4CCOCC4)[nH]n3)cc2)cc1
85.9%: XTT viability [1]
inactive: phenotypic severity score ([2]; 24 h) 0 | phenotypic severity score ([2]; 48 h) 0 | phenotypic severity score ([2]; 72 h) 0 | drug effect ([3]; 24 h) 0.0455 | drug effect ([3]; 48 h) 0.05 | drug effect ([3]; 72 h) 0.158

Cc1ccc2oc(-c3cc(NC(=O)Cc4ccccc4)ccc3Cl)nc2c1
inactive: phenotypic severity score ([2]; 24 h) 1 | phenotypic severity score ([2]; 48 h) 0 | phenotypic severity score ([2]; 72 h) 0 | drug effect ([3]; 24 h) 0.227 | drug effect ([3]; 48 h) 0.25 | drug effect ([3]; 72 h) 0.236
109%: XTT viability [1]
